Measurements: the supplement of paper PMC8728848
This is one part of a sample in which the strongest signals are shown more often than they occur.

Experiments:
Assay in all cases: glycan array binding signal (z-score within array); higher = stronger binding
Conditions in all cases: glycan notation: IUPAC condensed, linker removed
[1] = target: GlcNAc(b1-3)Gal(b1-4)GlcNAc(b1-3)Gal(b1-4)GlcNAc
In short: (§1)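 The binding signal is a Z-score computed within each array. Data were drawn from 3228 arrays in the Consortium for Functional Glycomics database, restricted to those with a known protein sequence. Scores were averaged over arrays of the same protein sequence at different concentrations or buffers, and over linkers, and negative values can be taken as non-binding.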

[2] = target: GlcNAc(b1-3)Gal(b1-4)GlcNAc(b1-3)Gal(b1-4)GlcNAc(b1-2)Man(a1-3)[GlcNAc(b1-3)Gal(b1-4)GlcNAc(b1-3)Gal(b1-4)GlcNAc(b1-2)Man(a1-6)]Man(b1-4)GlcNAc(b1-4)GlcNAc
In short: as §1

[3] = target: GlcNAc(b1-3)Gal(b1-4)GlcNAc(b1-3)Gal(b1-4)GlcNAc(b1-3)Gal(b1-4)GlcNAc(b1-2)Man(a1-3)[GlcNAc(b1-3)Gal(b1-4)GlcNAc(b1-3)Gal(b1-4)GlcNAc(b1-3)Gal(b1-4)GlcNAc(b1-2)Man(a1-6)]Man(b1-4)GlcNAc(b1-4)[Fuc(a1-6)]GlcNAc
In short: as §1

[4] = target: GlcNAc(b1-3)Gal(b1-4)GlcNAc(b1-3)Gal(b1-4)GlcNAc(b1-3)Gal(b1-4)GlcNAc(b1-3)Gal(b1-4)GlcNAc(b1-2)Man(a1-3)[GlcNAc(b1-3)Gal(b1-4)GlcNAc(b1-3)Gal(b1-4)GlcNAc(b1-3)Gal(b1-4)GlcNAc(b1-3)Gal(b1-4)GlcNAc(b1-2)Man(a1-6)]Man(b1-4)GlcNAc(b1-4)GlcNAc
In short: as §1

[5] = target: GlcNAc(b1-3)Gal(b1-4)GlcNAc(b1-3)Gal(b1-4)GlcNAc(b1-3)Gal(b1-4)GlcNAc(b1-3)Gal(b1-4)GlcNAc(b1-2)[GlcNAc(b1-3)Gal(b1-4)GlcNAc(b1-3)Gal(b1-4)GlcNAc(b1-3)Gal(b1-4)GlcNAc(b1-3)Gal(b1-4)GlcNAc(b1-6)]Man(a1-6)[GlcNAc(b1-3)Gal(b1-4)GlcNAc(b1-3)Gal(b1-4)GlcNAc(b1-3)Gal(b1-4)GlcNAc(b1-3)Gal(b1-4)GlcNAc(b1-2)Man(a1-3)]Man(b1-4)GlcNAc(b1-4)[Fuc(a1-6)]GlcNAc
In short: as §1

[6] = target: GlcNAc(b1-3)Gal(b1-4)GlcNAc(b1-6)[Gal(b1-3)]GalNAc
In short: as §1

[7] = target: GlcNAc(b1-3)Man
In short: as §1

[8] = target: Kdn(a2-6)Gal(b1-4)GlcNAc
In short: as §1

[9] = target: Man(a1-3)[Man(a1-6)]Man(a1-6)[Man(a1-3)]Man(b1-4)GlcNAc(b1-4)GlcNAc
In short: as §1

[10] = target: Man(b1-4)GlcNAc
In short: as §1

[11] = target: Neu5Ac(a2-3)Gal
In short: as §1

[12] = target: Neu5Ac(a2-3)Gal(b1-3)GlcNAc(b1-2)Man(a1-3)[GlcNAc(b1-4)][Neu5Ac(a2-3)Gal(b1-3)GlcNAc(b1-2)Man(a1-6)]Man(b1-4)GlcNAc(b1-4)GlcNAc
In short: as §1

[13] = target: Neu5Ac(a2-3)Gal(b1-3)GlcNAc(b1-2)[Neu5Ac(a2-3)Gal(b1-3)GlcNAc(b1-4)]Man(a1-6)[Neu5Ac(a2-3)Gal(b1-3)GlcNAc(b1-2)Man(a1-3)]Man(b1-4)GlcNAc(b1-4)GlcNAc
In short: as §1

[14] = target: Neu5Ac(a2-3)Gal(b1-3)GlcNAc(b1-3)Gal(b1-4)GlcNAc
In short: as §1

[15] = target: Neu5Ac(a2-3)Gal(b1-3)GlcNAc6S
In short: as §1

[16] = target: Neu5Ac(a2-3)Gal(b1-3)[Fuc(a1-4)]GlcNAc
In short: as §1

[17] = target: Neu5Ac(a2-3)Gal(b1-3)[Neu5Ac(a2-6)]GlcNAc(b1-3)[Fuc(a1-3)[Gal(b1-4)]GlcNAc(b1-6)]Gal(b1-4)Glc
In short: as §1

[18] = target: Neu5Ac(a2-3)Gal(b1-4)GlcNAc(b1-2)Man(a1-3)[Neu5Ac(a2-3)Gal(b1-4)GlcNAc(b1-2)Man(a1-6)]Man(b1-4)GlcNAc(b1-4)[Fuc(a1-6)]GlcNAc
In short: as §1

[19] = target: Neu5Ac(a2-3)Gal(b1-4)GlcNAc(b1-3)Gal(b1-4)GlcNAc(b1-3)[Neu5Ac(a2-3)Gal(b1-4)GlcNAc(b1-3)Gal(b1-4)GlcNAc(b1-6)]GalNAc
In short: as §1

[20] = target: Neu5Ac(a2-3)Gal(b1-4)GlcNAc(b1-6)[Neu5Ac(a2-3)Gal(b1-3)]GalNAc
In short: as §1

[21] = target: Neu5Ac(a2-3)Gal(b1-4)GlcNAc6S
In short: as §1

[22] = target: Neu5Ac(a2-3)Gal(b1-4)[Fuc(a1-3)]GlcNAc(b1-3)Gal(b1-4)GlcNAc
In short: as §1

[23] = target: Neu5Ac(a2-3)GalNAc
In short: as §1

[24] = target: Neu5Ac(a2-3)[GalNAc(b1-4)]Gal(b1-4)Glc
In short: as §1

[25] = target: Neu5Ac(a2-6)Gal(b1-4)GlcNAc(b1-2)Man
In short: as §1

[26] = target: Neu5Ac(a2-6)Gal(b1-4)GlcNAc(b1-2)[Neu5Ac(a2-6)Gal(b1-4)GlcNAc(b1-6)]Man(a1-6)[Neu5Ac(a2-6)Gal(b1-4)GlcNAc(b1-2)Man(a1-3)][GlcNAc(b1-4)]Man(b1-4)GlcNAc(b1-4)GlcNAc
In short: as §1

[27] = target: Neu5Ac(a2-6)Gal(b1-4)GlcNAc(b1-3)Gal(b1-4)GlcNAc(b1-6)[Gal(b1-3)]GalNAc
In short: as §1

[28] = target: Neu5Ac(a2-6)Gal(b1-4)GlcNAc(b1-3)GalNAc
In short: as §1

[29] = target: Neu5Ac(a2-6)Gal(b1-4)GlcNAc(b1-3)[Neu5Ac(a2-6)Gal(b1-4)GlcNAc(b1-6)]GalNAc
In short: as §1

[30] = target: Neu5Ac(a2-6)Gal(b1-4)GlcNAc(b1-6)[Gal(b1-3)]GalNAc
In short: as §1

[31] = target: Neu5Ac(a2-6)Gal(b1-4)GlcNAc6S
In short: as §1

[32] = target: Neu5Ac(a2-6)GalNAc(b1-4)GlcNAc
In short: as §1

[33] = target: Neu5Ac(a2-6)GlcNAc(b1-4)GlcNAc
In short: as §1

[34] = target: Neu5Ac(a2-8)Neu5Ac(a2-3)Gal(b1-3)GalNAc(b1-4)[Neu5Ac(a2-8)Neu5Ac(a2-3)]Gal(b1-4)Glc
In short: as §1

[35] = target: Neu5Ac(a2-8)Neu5Ac(a2-3)Gal(b1-4)GlcNAc
In short: as §1

[36] = target: Neu5Ac(a2-8)Neu5Ac(a2-8)Neu5Ac(a2-3)[GalNAc(b1-4)]Gal(b1-4)Glc
In short: as §1

B1: ArathEULS3 TAP (Arabidopsis thaliana) (protein)
chain: IDENLYFQGGSMDEKTTGWRGGHVVEGLAGELEQLRARLEHHPQGQREPGGGGSLEITSLYKKAGFMEHHHQHHRHHQRDDGEDDRQSFGVPPPHVDAPPQPHGLYQSQPHFDPYAPTPQAPAPYRSETQFEPHAPPPYRSEPYFETPAPPPSFGHVSHVGHQSPNESYPPEHHRYGGYQQPSNSLLESHGDHSGVTHVAHHSSNQPQSSSGVYHKPDENRLPDNLAGLAGRATVKVYSKAEPNYNLTIRDGKVILAPADPSDEAQHWYKDEKYSTKVKDADGHPCFALVNKATGEAMKHSVGATHPVHLIRYVPDKLDESVLWTESKDFGDGYRTIRMVNNTRLNVDAYHGDSKSGGVRDGTTIVLWDWNKGDNQLWKIFPF
- glycan array binding signal (z-score) [1]: 0.442
- glycan array binding signal (z-score) [2]: 2.26
- glycan array binding signal (z-score) [3]: 2.42
- glycan array binding signal (z-score) [4]: 0.229
- glycan array binding signal (z-score) [5]: 3.16
- glycan array binding signal (z-score) [6]: -0.045
- glycan array binding signal (z-score) [7]: 0.29
- glycan array binding signal (z-score) [8]: 0.575
- glycan array binding signal (z-score) [9]: 3.03
- glycan array binding signal (z-score) [10]: -0.658
- glycan array binding signal (z-score) [11]: -1.33
- glycan array binding signal (z-score) [12]: -1.32
- glycan array binding signal (z-score) [13]: 1.77
- glycan array binding signal (z-score) [14]: -0.43
- glycan array binding signal (z-score) [15]: 0.337
- glycan array binding signal (z-score) [16]: 0.016
- glycan array binding signal (z-score) [17]: 2.31
- glycan array binding signal (z-score) [18]: -0.12
- glycan array binding signal (z-score) [19]: 0.575
- glycan array binding signal (z-score) [20]: -1.05
- glycan array binding signal (z-score) [21]: -0.296
- glycan array binding signal (z-score) [22]: 2.91
- glycan array binding signal (z-score) [23]: 0.618
- glycan array binding signal (z-score) [24]: 0.447
- glycan array binding signal (z-score) [25]: 0.021
- glycan array binding signal (z-score) [26]: -0.647
- glycan array binding signal (z-score) [27]: -0.634
- glycan array binding signal (z-score) [28]: 0.12
- glycan array binding signal (z-score) [29]: 0.364
- glycan array binding signal (z-score) [30]: 0.429
- glycan array binding signal (z-score) [31]: -0.553
- glycan array binding signal (z-score) [32]: 0.004
- glycan array binding signal (z-score) [33]: 1.18
- glycan array binding signal (z-score) [34]: 2.9
- glycan array binding signal (z-score) [35]: -0.433
- glycan array binding signal (z-score) [36]: -0.112
